Measured values published in PubChem BioAssay AID504832 (National Center for Advancing Translational Sciences (NCATS), 2011).
In all, about 310,000 compounds went through this assay and about 18,000 (5.8%) were called active. A call without a number means that no potency is given here. Another 22% or so got no clear call; they are omitted. The call rests on the fitted dose curve; in most records, active means well fitted inhibition curve with a large enough effect; inconclusive means small, poorly fitted or top-dose-only effect, or another doubt; inactive means no such curve, though single readings can be large or run the other way. The full list was thinned out, with actives kept by preference.

Test: Primary qHTS for delayed death inhibitors of the malarial parasite plastid, 48 hour incubation
Details: P. falciparum luciferase growth in erythrocytes; series mostly up to 28.7 µM
Procedure, shortened: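 Here the parasites carry a stable luciferase gene and grow inside erythrocytes in Albumax-based RPMI medium with compound for one erythrocytic cycle. Activity is scored as loss of luminescent signal.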
Potency means the concentration at half of the fitted maximal effect.

| SMILES | Potency | activity change, negative = inhibition |
| --- | --- | --- |
| COc1ccc(CNC(=O)CN2C(=O)NC3(CCCc4sccc43)C2=O)cc1 (stereo not drawn) | inactive | – |
| Cc1ccc(Cn2c(C)c3cnn(CC(=O)NCc4ccccn4)c(=O)c3c2C)cc1 | inactive | – |
| C[C@@H](NC(=O)c1nc[nH]c1C(=O)N1CCN(C(=O)OC(C)(C)C)CC1)c1ccccc1 | inactive | – |
| COC(=O)C(C)Oc1ccc2c(c1)O/C(=C\c1cccc(Br)c1)C2=O (stereo not drawn) | 13.1 µM (active) | – |
| CCN1/C(=C\c2ccc3ccccc3[n+]2CC)Sc2cc(C)ccc21 | 1.17 µM (active) | – |
| O=C(CSc1nn(-c2ccc(F)cc2)c(=S)s1)NC1CCS(=O)(=O)C1 (stereo not drawn) | inactive | – |
| CCCOc1ccc(Cc2c(O)nc(SC)[nH]c2=O)cc1C | inactive | – |
| O=C(NCCCN1CCOCC1)C1CCCN(S(=O)(=O)N2CCCCC2)C1 (stereo not drawn) | inactive | – |
| Cc1ccc(S(=O)(=O)Cc2cc(-c3ccc(Cl)cc3)no2)cc1 | – | -33.3% [at 5.75 µM] (inactive) |
| CC1=NCCN1S(=O)(=O)c1cccc([N+](=O)[O-])c1 | inactive | – |
| O=c1c2c(-c3ccccc3)ccnc2[nH]n1-c1ccccc1 | inactive | – |
| COc1cccc(C(=O)Nc2nnc(S(=O)(=O)N3CCOCC3)s2)c1 | inactive | – |
| COc1ccc(F)cc1S(=O)(=O)NCC(c1ccc2c(c1)OCO2)N1CCN(C)CC1 (stereo not drawn) | inactive | – |
| CC1CCCCN1C(=O)CCS(=O)(=O)Cc1ccccc1 (stereo not drawn) | inactive | – |
| COc1ccccc1C(c1nnnn1C(C)(C)C)N1CCN(Cc2ccccc2)CC1 (stereo not drawn) | 13.1 µM (active) | – |
| COc1ccc2c(c1)SC(C)CC2=O (stereo not drawn) | inactive | – |
| O=C(CN1CCCCCC1)Nc1ccc(Cl)cc1F | inactive | – |
| O=C(c1cc(-c2ccc(Cl)cc2)on1)N1CCN(c2ccccc2)CC1 | inactive | – |
| O=C(OCC(=O)N1CCN(C(=O)c2ccco2)CC1)c1cccc(O)c1 | inactive | – |
| COc1ccc(C(=O)C2CCCN(Cc3cccn3-c3ccccn3)C2)c(C)c1 (stereo not drawn) | 6.57 µM (active) | – |
| CCN1CCN(CCNC(=O)c2ccc3c(c2)NC(=O)/C(=C\c2ccc(OC)c(OC)c2)S3)CC1 | 9.28 µM (active) | – |
| O=C(CSc1nnnn1C1CCCC1)N1CCCCC1 | inactive | – |
| Cc1cccc(NC(=O)C2CCN(C(=O)NC3CCCCC3)CC2)c1 | inactive | – |
| Cc1ccsc1C(=O)NCCc1ccco1 | inactive | – |

| SMILES | Potency | activity change, negative = inhibition |
| --- | --- | --- |
| CC(OC(=O)c1ccccc1NCCO)C(=O)Nc1ccnn1C(C)C (stereo not drawn) | inactive | – |
| NC(=O)CCN1CCN(S(=O)(=O)/C=C/c2ccccc2)CC1 | inactive | – |
| O=C(Nc1ccc(NC(=O)c2cccs2)cn1)c1ccco1 | inactive | – |
| CN(CC(=O)Nc1cccc(F)c1)C(=O)C1CSC2(C)CCC(=O)N12 (stereo not drawn) | inactive | – |
| Cn1c(=O)c2c(ncn2CCc2ccccc2)n(C)c1=O | inactive | – |
| N#Cc1c2c(c(N3CCN(CCO)CC3)n3c1nc1ccccc13)CCCC2 | 0.828 µM (active) | – |
| N#C/C=C\Oc1ccc(Cl)cc1N | 7.38 µM (active) | – |
| O=C(c1cc(COc2ccc(F)cc2F)on1)N1CCOCC1 | inactive | – |
| CC1CC(C)CN(CCCNC(=O)Cn2ncc3c([nH]c4ccccc43)c2=O)C1 (stereo not drawn) | inactive | – |
| CN(C)S(=O)(=O)c1ccc(N2CCCC2)c(C(=O)NCc2ccccc2)c1 | inactive | – |
| CC1CCc2sc3nc(N4CCN(CCO)CC4)n4ncnc4c3c2C1 (stereo not drawn) | inactive | – |
| COc1ccc(-c2cc(C(=O)NCCCN3CCOCC3)no2)cc1 | inactive | – |
| CN(CC(=O)Nc1ccccc1Cl)C(=O)c1ccccc1SCC(=O)N1CCCC1 | inactive | – |
| O=C(N/N=C/c1cccc(OC(=O)c2ccc([N+](=O)[O-])cc2)c1)c1cccnc1 | inactive | – |
| COc1ccccc1-c1cnn2c(N3CCOCC3)cc(C)nc12 | inactive | – |
| O=C(OCC(=O)c1c[nH]c2ccccc12)c1cccc(O)c1 | inactive | – |
| Oc1ccccc1C1=NN(c2ccccc2)C(c2ccccc2)C1 (stereo not drawn) | 1.31 µM (active) | – |
| CCN1C(=O)[C@H]2[C@@H](c3ccc(SC4CCCCC4)c(OC)c3)N[C@@](Cc3ccccc3)(C(=O)OC)[C@H]2C1=O | 2.08 µM (active) | – |
| O=C(NC(Cc1ccccc1)C(=O)O)/C(=C\c1ccccc1)NC(=O)c1ccco1 (stereo not drawn) | inactive | – |
| Cc1ccccc1CCNC(=O)C1CCC(=O)N(Cc2ccc(Cl)cc2)C1 (stereo not drawn) | inactive | – |
| CCCCC(=O)Nc1nc(C)c(-c2csc(Nc3ccc(Cl)cc3)n2)s1 | 4.65 µM (active) | – |
| Cc1cccc(NC(=O)c2cccnc2Cl)n1 | inactive | – |
| Cc1cc(Nc2ccc(C(=O)N3CCCCC3)cc2)c2cccc(C)c2n1 | inactive | – |
| CCCc1ccc(OCC(O)CN2CCN(CCO)CC2)cc1 (stereo not drawn) | inactive | – |
